Records with an inconclusive call do not appear. Activity calls are given as the source filed them. Unless noted, calls come from the whole dose curve.
Columns and labels:
[1] = Primary qHTS for inhibitors of SARS-S pseudo-typed particle cell entry (AID 1479145); note: nearly all actives have a fitted effect of over 45% in size; note: potency is the fitted concentration of half-maximal effect
[2] = Primary qHTS for Huh7 cytotoxicity: counterscreen for inhibitors of MERS-S pseudotyped particle cell entry (AID 1479147)
[3] = Primary qHTS for inhibitors of MERS-S pseudo-typed particle cell entry (AID 1479149); note: nearly all actives have a fitted effect of over 60% in size; note: potency is the fitted concentration of half-maximal effect
[4] = Primary qHTS for Vero E6 cytotoxicity: counterscreen for inhibitors of SARS-S pseudo-typed particle cell entry (AID 1479150); note: potency is the fitted concentration of half-maximal effect
[5] = Primary qHTS for inhibitors of La Crosse Virus (LACV) - induced cell death in SH-SY5Y cells (AID 1508616; active = well fitted curve in the direction sought with a large enough effect; an effect the other way counts as inactive or inconclusive;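 note: top concentration of the series differs between compounds; higher means more rescue of cells from virus-induced death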)
Outline: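 SH-SY5Y cells (6000/well) plated 24 h, then given compounds by pin transfer and LACV at 0.01 MOI for 6 days at 37C. Viability measured by ATPLite luminescence, normalized to infected DMSO and uninfected DMSO.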

[6] = target: Calcium and integrin-binding protein 1 (Homo sapiens) (UniProt Q99828); experiment: Primary qHTS for Identification of Calcium Integrin Binding Protein 1 (CIB1) Competitor (AID 1508620; active = well fitted curve in the direction sought with a large enough effect; an effect the other way counts as inactive or inconclusive;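 note: GST tagged CIB1 binding a fluorescein labelled alphaIIb integrin peptide tracer; top concentration of the series differs between compounds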)
Calcium and integrin-binding protein 1 (Homo sapiens), sequence (Q99828 whole entry, looked up): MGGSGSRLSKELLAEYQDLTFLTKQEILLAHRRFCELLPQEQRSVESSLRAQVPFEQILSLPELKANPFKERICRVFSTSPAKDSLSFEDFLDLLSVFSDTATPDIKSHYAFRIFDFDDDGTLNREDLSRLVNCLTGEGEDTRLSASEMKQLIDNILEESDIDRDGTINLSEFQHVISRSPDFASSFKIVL
Outline: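 CIB1-GST (1 uM final) and compound incubated 15 min at room temperature before adding FITC-alphaIIb peptide tracer (100 nM final). Competition for binding read by fluorescence polarization (ex 480, em 540) after another 15 min at room temperature.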

[7] = target: Calcium and integrin-binding protein 1 (Homo sapiens) (UniProt Q99828); experiment: Validation qHTS for Identification of Calcium Integrin Binding protein 1 (CIB1) Competitor (AID 1508618; active = well fitted curve in the direction sought with a large enough effect; an effect the other way counts as inactive or inconclusive)
Outline: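 In this qHTS validation, the LOPAC set (up to 114 uM) was tested for blocking CIB1 binding to a fluorescein-tagged alphaIIb peptide, with FP detection at 480/540 nm.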

[8] = Confirmatory qHTS for VERO E6 Cytotoxicity Assay: Counterscreen for SARS-CoV-2 CPE Assay (AID 1508605); note: potency is the fitted concentration of half-maximal effect; nearly all actives have a fitted effect of over 60% in size

Measured: Potency

CC[N+]1(CCOC(=O)C(O)(c2ccccc2)c2ccccc2)CCCCC1
not listed: [7] | [8]
inactive: all other assays above

C1CCC(NC2CCCCC2)CC1
inactive: [1] | [2] | [3] | [4] | [6]

CC(C)(C)NCC(O)c1ccc(O)c(CO)c1 (configuration not stated)
inactive: [1] | [2] | [3] | [4]

CN(C)[C@@H]1C(=O)C(C(N)=O)=C(O)[C@@]2(O)C(=O)C3=C(O)c4c(O)cccc4[C@@](C)(O)[C@H]3[C@H](O)[C@@H]12
inactive: [1] | [2] | [3] | [4] | [6]

CCCCCCCCCCCCCC(=O)OC(C)C
inactive: [1] | [2] | [3] | [4]

CCCOC(=O)c1ccc(O)cc1
inactive: [2] | [3] | [4]

Cc1c(C(=O)Nc2ccc(N3C[C@@H](C)O[C@@H](C)C3)nc2)cccc1-c1ccc(OC(F)(F)F)cc1
inactive: [2] | [4]
active: [3] 20 µM

CN1CCN(c2c(F)cc3c(=O)c(C(=O)O)cn4c3c2OCN4C)CC1
inactive: [1] | [2] | [3] | [4]

O=[N+]([O-])/N=C1\NCCN1Cc1ccc(Cl)nc1
not listed: [7] | [8]
inactive: all other assays above

C[C@H](CN1CCCC1)C(=O)c1ccc(C(F)(F)F)cc1
inactive: [1] | [2] | [4]

COc1c(N2CCNC(C)C2)c(F)cc2c(=O)c(C(=O)O)cn(C3CC3)c12 (configuration not stated)
inactive: [1] | [2] | [3] | [4]

CC[C@H](Nc1ncnc2nc[nH]c12)c1nc2cccc(F)c2c(=O)n1-c1ccccc1
inactive: [2] | [3] | [4]

CCN(CC)c1ccc(C(=C2C=CC(=[N+](CC)CC)C=C2)c2cc(S(=O)(=O)O)ccc2S(=O)(=O)[O-])cc1
inactive: [1] | [3]

COC(=O)c1cncn1C(C)c1ccccc1 (configuration not stated)
not listed: [7] | [8]
inactive: all other assays above

O=C(O)c1ccccn1
inactive: [1] | [2] | [3] | [4]

CNC(=O)c1ccc(N2C(=S)N(c3ccc(C#N)c(C(F)(F)F)c3)C(=O)C2(C)C)cc1F
active: [1] 8.91 µM
inactive: [2] | [4]

O=C(O)COc1ccccc1
not listed: [7] | [8]
inactive: all other assays above

Cc1ccccc1N=Nc1ccc(N=Nc2c(O)ccc3ccccc23)c(C)c1
inactive: [2] | [3] | [4]

CC(Cc1ccc(O)cc1)NCC(O)c1cc(O)cc(O)c1 (configuration not stated)
not listed: [8]
inactive: all other assays above

Cc1cc(O)ccc1Cl
not listed: [7] | [8]
inactive: all other assays above

Cc1ccc(C(=O)Nc2ccc(CN3CCN(C)CC3)c(C(F)(F)F)c2)cc1C#Cc1cnc2cccnn12
active: [1] 3.55 µM | [4] 22.4 µM

COc1ccc2cc(CCC(C)=O)ccc2c1
inactive: [1] | [2] | [3] | [4]

CCC(=O)O[C@@H]1C=C2CCC3C(CCC4(C)C3CC[C@@H]4OC(=O)CC)C2CC1 (some centres not stated)
not listed: [7] | [8]
inactive: all other assays above

NCCS
inactive: [1] | [2] | [3] | [4]

O=[N+]([O-])c1ccc([As](=O)(O)O)cc1
inactive: [1] | [2] | [4] | [5] | [6]

CC(C)C[C@H](NC(=O)CNC(=O)c1cc(Cl)ccc1Cl)B(O)O
active: [3] 0.794 µM
inactive: [1]

NC1=NC(=O)N2CC12 (configuration not stated)
inactive: [1] | [2] | [3] | [4] | [6]

CC(C[N+](C)(C)C)OC(N)=O (configuration not stated)
inactive: [1] | [2] | [3] | [4]

O=C(Nc1cccc(C2=NCCN2)c1)Nc1cccc(C2=NCCN2)c1
inactive: [1] | [2] | [3] | [4]

CNC(=O)c1cc(Oc2ccc(NC(=O)Nc3ccc(Cl)c(C(F)(F)F)c3)c(F)c2)ccn1
active: [1] 14.1 µM
inactive: [2] | [4]

Cc1cn(-c2cc(NC(=O)c3ccc(C)c(Nc4nccc(-c5cccnc5)n4)c3)cc(C(F)(F)F)c2)cn1
inactive: [2] | [3] | [4]

N[C@H]1C(O)O[C@H](CO)[C@@H](O)[C@@H]1O (some centres not stated)
inactive: [1] | [2] | [3] | [4]

CC1=C(C/C=C(\C)CCC[C@H](C)CCC[C@H](C)CCCC(C)C)C(=O)c2ccccc2C1=O
inactive: [1] | [2] | [4]

COc1ccccc1O
inactive: [1] | [2] | [3] | [4]

CNCc1ccc(-c2[nH]c3cc(F)cc4c3c2CCNC4=O)cc1
inactive: [1] | [2] | [3] | [4]

C[C@@H]1CN(c2c(F)c(N)c3c(=O)c(C(=O)O)cn(C4CC4)c3c2F)C[C@H](C)N1
inactive: [1] | [2] | [3] | [4]

CCN(CC)CCCCNc1nc2cc(Cl)c(Cl)cc2nc1-c1ccc(-c2cccs2)s1
active: [8] 10 µM

NC(=NCCC[C@H](N)C(=O)O)N[N+](=O)[O-]
inactive: [5]

O=C(c1cc(Cc2n[nH]c(=O)c3ccccc23)ccc1F)N1CCN(C(=O)C2CC2)CC1
inactive: [2] | [4]

Reference: PubChem BioAssay (NCATS)
